# 12-LOX inh: Primary qHTS assay for inhibitors of human arachidonate 12S-lipoxygenase (ALOX12): Round 2. 580,000 compounds, 1.1% hits. AID 1671190, 2021. purified 12hLO, xylenol orange hydroperoxide absorbance. Potency, µM (titrated, usually from 108 µM), inactives show top-dose activity change, negative = inhibition, usual class: inhibitors; note: % is set by controls: 0 for no effect and ±100 for the full control effect
#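 Hydroperoxide product was detected by ferrous iron/xylenol orange as the 573 to 405 nm absorbance ratio. Arachidonic acid at 40 uM (final) was turned over for 30 min at room temperature by 150 nM human 12hLO, pH 7.0 Hepes buffer, after 15 min compound preincubation.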
# Apoferritin bind: qHTS Assay for Identification of Novel General Anesthetics. Ferritin light chain (Equus caballus), P02791. apoferritin/1-aminoanthracene competitive binding, fluorescence. Potency, µM (series often up to 77.5 µM), without a hit: at the highest dose activity change, negative = displacement, most hits filed as inhibitors. 350,000 compounds, 0.074% hits. AID 485281, 2010; note: % is set by controls: 0 for no effect and ±100 for the full control effect; nearly all actives have a fitted effect of over 20% in size
# Target sequence (P02791 2-175 limits assumed): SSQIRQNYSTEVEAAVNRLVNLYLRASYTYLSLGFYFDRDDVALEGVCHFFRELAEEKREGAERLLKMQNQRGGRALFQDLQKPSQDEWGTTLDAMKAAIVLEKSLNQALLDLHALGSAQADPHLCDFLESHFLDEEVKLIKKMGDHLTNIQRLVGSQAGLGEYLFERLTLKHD
#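 Horse-spleen apoferritin (10 uM) in 50% saturated 1-aminoanthracene in PBS was incubated 10 min at room temperature with compound. Fluorescence (ex 380, em 535 nm) was normalized to free and bound 1-AMA, with concentration-response fitted by a four-parameter Hill equation.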
# Glioma ERSR ind: qHTS for Inducers of the Endoplasmic Reticulum Stress Response (ERSR) in Human Glioma: qHTS | U87-MG GRP78 promoter luciferase reporter, 16 h | Potency, µM, for the others: at the highest dose activation, hits mostly activators | 420,000 compounds, 0.02% hits | AID 602332, 2012; note: series mostly up to about 76 µM; % of control where 0% means no effect; nearly all actives have a fitted effect of over 35% in size
#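 Stably transfected U87-MG human glioma cells carrying a GRP78-based luminescent sensor were seeded at 1000 cells/well, pin-dosed with compounds and incubated 16 h. Luciferase reagent was then added, and end-point luminescence was read after 10 min at room temperature.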
# BCR signal inh: qHTS Assay to Find Inhibitors of Chronic Active B-Cell Receptor Signaling; Potency, µM (series often up to 46.1 µM), inactives show at the top dose activity change, negative = inhibition, usual class: inhibitors; 340,000 compounds, 0.05% hits; ABC-DLBCL IkBa-CBG/CBR reporter, luminescence ratio, 4 h; active = well fitted inhibition curve with a large enough effect in the signal ratio, with a control signal flat, not every such curve was filed as active; inconclusive = small, poorly fitted or top-dose-only effect, or effect the other way, or a change in a side signal; the % refers to the signal ratio;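 note: plate controls were basal doxycycline-induced cells for no effect and cells given 10 µM MG132 for full effect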
#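 TMD8 ABC-DLBCL cells carrying doxycycline-inducible green luciferase fused to IkappaBalpha plus unfused red luciferase were exposed to compounds (up to 46 uM) for 4 hrs at 37C. Activity came from the overlap-corrected green/red luminescence ratio.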
# * hit, by the source's call; ? = inconclusive; · = no result given; ! = not confirmed by another sample. The list is not random: actives were taken first. Their share in the collection is about 1.1%. Unless noted, calls come from the whole dose curve; as a rule, active = well fitted curve in the direction sought with a large enough effect; inconclusive = small, poorly fitted or top-dose-only effect, or another doubt; inactive = no such curve, though single readings can be large; an effect the other way counts as inactive or inconclusive. Potency is the fitted concentration of half-maximal effect.
SMILES,12-LOX inh,Apoferritin bind,Glioma ERSR ind,BCR signal inh
CC[C@](N)(CCC(=O)O)C(=O)O,2.82µM*!,18.5%,1.8%,·
NC(=S)NN=C(Cc1ccccc1)Cc1ccccc1,11.2µM*,?,-3.9%,?
CC(=O)c1ccc(NC(=O)C(=O)c2c[nH]c3ccccc23)cc1,50.2%,·,·,·
S=C1NC[C@H](CC2CCCCC2)N1CCc1cccc2ccccc12,25.1µM*,-18.9%,-0.8%,9.7%
CCCCn1c(-c2sccc2C)n[nH]c1=S,39.8µM*,-18.9%,-0.9%,?
NC(=NCc1ccccc1)NN=Cc1ccnc2ccccc12,12.6µM*,·,-3.1%,·
Oc1ccccc1Oc1ncc(Br)c(Cl)n1,31.6µM*,1.6%,5.8%,-0.7%
COc1ccc(-c2noc(CC3CCN(C(=O)c4cc(Cl)ccc4F)CC3)n2)cc1,15.4%,·,·,·
COc1cccc(/C=C/c2nc3ccccc3o2)c1OC(C)C,45.6%,·,·,·
CC1CCC(NC(=O)c2ccc3ncsc3c2)CC1 (configuration not stated),10.5%,·,·,·
COc1ccc(CNc2ccnc(-c3cccnc3)n2)c(OC)c1,44.7µM*,·,-1.5%,·
COc1ccccc1-c1cncnc1Nc1ccccc1,39.8µM*,·,-3.6%,·
CCCCNc1nc(-c2ccc(NC(=O)CC)cc2)cs1,-12.0%,·,·,·
CN=C(NC)NCc1ccc(C(=O)OC)cc1,25.1µM*,·,·,·
CCN1C(=O)[C@H]2[C@@H](c3ccc(-c4ccc(F)cc4)c(OC)c3)N[C@@](C)(C(=O)OC)[C@H]2C1=O,11.2µM*,·,-2.8%,?
CN(CC(=O)Nc1cccc(F)c1)C(=O)c1nn(Cc2ccccc2)c(=O)c2ccccc12,27.2%,·,·,·
NC(=O)C1CCN(Cc2nc3cc(Cl)ccc3c(=O)[nH]2)CC1,12.6µM*,-0.7%,-2.9%,0.6%
N#Cc1cccc(OCC(=O)c2ccc3ccccc3c2)c1,11.5%,·,·,·
CCN(CC(=O)Nc1cccc(OC)c1)C(=O)Cc1nc(-c2ccccc2)oc1C,-6.5%,·,·,·
CCCCNC(=O)CSc1cc(C)c2cccc(C)c2n1,0.7%,·,·,·
CCN1C(=O)[C@@H]2[C@@H](c3ccc(-c4ccc5c(c4)OCO5)c(OC)c3)N3CCC[C@@]3(C(=O)OC)[C@@H]2C1=O,11.2µM*,·,-3.8%,-1.9%
Cc1sc2nc(SCC(=O)N3CCOCC3)[nH]c(=O)c2c1-c1ccccc1,31.6µM*,-14.2%,-0.2%,-0.4%
CCN1/C(=C\c2ccc3cc(C)ccc3[n+]2CC)Sc2cc(C)c(C)cc21,25.1µM*,-12.4%,-7.8%,4.8%
C#CCN1CCC(C(=O)NC2CCN(C(=O)C3CCCCC3)CC2)CC1,-21.1%,·,·,·
O=C(CN1C(=O)NC(c2ccc(Cl)cc2)C2=C1COC2=O)Nc1cc(F)cc(F)c1 (configuration not stated),11.2µM*,·,·,·
SMILES,12-LOX inh,Apoferritin bind,Glioma ERSR ind,BCR signal inh
CC1=C[C@@H](CNC(=O)C2CCCCC2)[C@H](C(C)C)C[C@H]1CC(=O)N1CCN(c2ccccn2)CC1,10.5%,·,·,·
C=CCNC(=S)Nc1cc(Cl)ccc1C,-46.8%,·,·,·
O=C(COc1cccnc1[N+](=O)[O-])c1ccc(Cl)s1,39.8µM*,-0.8%,-1.5%,0.9%
Cc1c(CC(=O)NCCc2ccc(Cl)cc2)c(=O)oc2c(C)c(O)ccc12,-6.9%,·,·,·
CCc1ccc(CNC(=O)Nc2ccc(N3CCOCC3)nc2)s1,-16.2%,·,·,·
COc1cc(CCC(=O)Nc2cnc3ccccc3c2)cc(OC)c1OC,0.0%,21.9%,1.0%,?
Cc1ccnc(Nc2nc(-c3ccc(O)c(O)c3)cs2)c1,0.0%,-13.5%,?,?
CCN1CCN(c2ncc3c(n2)CCN(Cc2cc(Br)cs2)C3)CC1,11.2µM*,24.4%,-3.6%,·
CCCNC(=O)C(C)NC(=O)Cc1ccc(S(=O)(=O)N2CCCCC2)cc1 (configuration not stated),20µM*,·,·,·
CC(=O)c1cn(CC(=O)NC2CCCCCC2)c2ccccc12,15.4%,·,·,·
Cc1c(C#N)c(NC(=O)CSc2nnnn2CC2CCCO2)n(C2CCCC2)c1C (configuration not stated),-2.2%,·,·,·
Cc1ccc(/C=N/n2cc(-c3ccccc3)[nH]c2=S)s1,-30.6%,-18.9%,4.9%,?
CCCCN(C)C(=O)C1CCN(CC(C)c2ccccc2)CC1 (configuration not stated),1µM*,·,·,·
Cc1cccc(Cc2cnc(NC(=O)c3cc(=O)c4cc(C)ccc4o3)s2)c1,39.3%,·,·,·

# From PubChem
